Data on 46 compounds can be found in PubChem BioAssay AID1851 (National Center for Advancing Translational Sciences (NCATS), 2009).

In all, about 16,000 compounds went through this assay and about 5,100 (32%) were called active. Not shown: some 25% with an inconclusive outcome. The list shows a part of the results. Values without a mark were called inactive. The call rests on the fitted dose curve; in most records, active means well fitted curve in the direction sought with a large enough effect; inconclusive means small, poorly fitted or top-dose-only effect, or effect the other way; inactive means no such curve, though single readings can be large or run the other way.
On the % scale 0 is the no-effect control and ±100 the full control effect.

The target in this experiment is Cytochrome P450 3A4 (Homo sapiens) (UniProt P08684). The experiment can be described thus: Cytochrome panel assay with activity outcomes. The following applies: recombinant CYP, pro-luciferin dealkylation, luminescence, p450-cyp3a4; series mostly up to 57.1 µM; activity, negative = inhibition: at the top concentration.
Cytochrome P450 3A4 (Homo sapiens), sequence (P08684 whole entry, looked up): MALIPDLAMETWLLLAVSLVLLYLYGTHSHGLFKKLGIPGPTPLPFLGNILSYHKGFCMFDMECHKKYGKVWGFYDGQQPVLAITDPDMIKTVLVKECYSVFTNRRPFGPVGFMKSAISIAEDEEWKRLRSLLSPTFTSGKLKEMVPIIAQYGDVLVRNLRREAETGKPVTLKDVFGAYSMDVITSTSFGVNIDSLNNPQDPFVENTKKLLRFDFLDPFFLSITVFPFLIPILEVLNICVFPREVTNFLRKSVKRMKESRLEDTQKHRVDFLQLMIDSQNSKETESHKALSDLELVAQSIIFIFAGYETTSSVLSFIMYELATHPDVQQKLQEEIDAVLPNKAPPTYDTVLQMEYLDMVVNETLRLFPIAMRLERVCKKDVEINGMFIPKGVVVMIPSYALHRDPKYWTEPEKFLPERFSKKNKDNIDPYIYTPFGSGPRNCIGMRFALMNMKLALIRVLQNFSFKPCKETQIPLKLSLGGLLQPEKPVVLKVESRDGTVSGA
`Nc1nc2c(C(=O)NCc3cccs3)nnn2c2cccc(Cl)c12`: the activity, negative = inhibition was -1.06% [at 11.4 µM].

Consider `COc1ccc(CCN=CC2=C(O)CC(C)(C)CC2=O)cc1`, for which the AC50 is 14.1 µM (active).

Consider `C[C@@H](NCc1cc(Br)cc2[nH]c(=O)c(=O)[nH]c12)P(=O)(O)O`, for which the “activity, negative = inhibition” value is -3.25%.

`CCOC(=O)c1c(C)c(C)n2c1NC(=O)C2`: the activity, negative = inhibition was -20.8% [at 11.4 µM].

Regarding `OC[C@@H]1O[C@@H](n2cnc3c(NC4CCCC4)ncnc32)[C@@H](O)[C@H]1O`, the “activity, negative = inhibition” value is -8.48%.

With `CCCCn1c(SCC(N)=O)nc2ccc(N3CCOCC3)cc2c1=O`, the AC50 was 10 µM (active).

`O=C(Nc1cccc2ccccc12)c1cn(-c2ccccc2)nc1-c1cccs1`: the AC50 is 7.94 µM (active).

For `COc1ccc([C@H](O)c2ccccn2)cc1`, the “activity, negative = inhibition” value is -5.07% [at 11.4 µM].

With `O=S(=O)(c1ccccc1)c1cnn2c(C(F)(F)F)cc(-c3ccccc3)nc12`, the “activity, negative = inhibition” value was 14.2%.

In the case of `NC(=O)c1ccc[n+](CC(=O)OCCC23CC4CC(CC(C4)C2)C3)c1`, the activity, negative = inhibition was -1.21% [at 2.29 µM].

As for `CN(C)CCCn1c2c3ccccc3ccc2c2oc(=O)c3ccccc3c21`, the “activity, negative = inhibition” value is 3.83% [at 11.4 µM].

Regarding `O=C(Nc1ccccc1C(=O)Nc1ccc2c(c1)OCO2)c1ccco1`, the AC50 is 1.26 µM (active).

With `CC(C)CNC(=O)O`, the activity, negative = inhibition is -6.31% [at 11.4 µM].

For the compound `CCCCOC(=O)c1ccc(O)cc1`, the activity, negative = inhibition was -25.7% [at 25.6 µM].

With `O=CN1CCN(C[C@H](O)CN2CCCCC2)CC1`, the activity, negative = inhibition is -4.95% [at 11.4 µM].

With `CN1CCN(c2ncc3ncc(=O)n(CCC#N)c3n2)CC1`, the “activity, negative = inhibition” value is 1.63%.

In the case of `COC(=O)c1c(-c2cc(OC)c(OC)c(OC)c2)c2ccnc(OCc3ncccn3)c2c(=O)n1Cc1ccnc(C)c1`, the AC50 is 15.8 µM (active).

`COc1cccc([C@@H]2Oc3ccc(OC)cc3/C(=N/OC[C@@H](C)[C@H](OCc3ccccc3)C(C)C)[C@@H]2O)c1`: the AC50 was 3.16 µM (active).

With `COc1cccc(-c2cncnc2NCc2ccccc2)c1`, the AC50 is 0.316 µM (active).

Turning to `O=C(CSc1nc2ccccc2c(=O)n1NC(=O)Cc1ccccc1)NCc1ccccc1Cl`, the AC50 was 5.62 µM (active).

For `Cc1noc(C)c1-c1cncnc1NC1CC1`, the AC50 was 7.94 µM (active).

Turning to `COc1ccc(-c2cc(C(=O)NCc3cccnc3)no2)cc1OC`, the AC50 is 2.51 µM (active).

Turning to `NC(=O)CNC(=O)[C@@H]1CC2(CC(c3ccc(Cl)cc3)=NO2)CN1C(=O)c1ccccc1` (stereo partly specified), the activity, negative = inhibition is 16.2% [at 2.29 µM].

For `CCN(/C=N/c1sc2c(c1C#N)CCCCC2)CC`, the activity, negative = inhibition was -17.6% [at 2.29 µM].

As for `COc1ccc(CNc2ncncc2-c2cccc(NS(C)(=O)=O)c2)c(OC)c1`, the AC50 is 0.251 µM (active).

Regarding `CC(C)(C)c1ccc(C(=O)Nc2ccc(NC(=O)c3ccco3)cc2)cc1`, the activity, negative = inhibition is 11.7% [at 2.29 µM].

On to `Cc1c(NC(=O)/C=C/C(=O)O)cccc1[N+](=O)[O-]`, for which the AC50 result is “inactive”.

As to `COC(=O)N1CCC2(CCCN(Cc3cc(C(F)(F)F)cc(C(F)(F)F)c3)C2)CC1`, the “activity, negative = inhibition” value was -0.66%.

Take `N[C@@H](Cc1ncccn1)C(=O)O`: the “activity, negative = inhibition” value is 6.81% [at 11.4 µM].

Take `Cc1nonc1NC(=O)N1CCCC1`: the “activity, negative = inhibition” value is 29.8%.

For `CC(C)CNC(=O)CCCc1c[nH]c2ccccc12`, the activity, negative = inhibition was 14.6% [at 2.29 µM].

As for `Cc1cccc(OCC(=O)N/N=C\C=C\c2ccc3c(c2)OCO3)c1C`, the half-maximal activity concentration (AC50) is 2.24 µM (active).

`Cc1cc(Oc2ccccc2)nc(-c2ccccc2)n1`: the “activity, negative = inhibition” value was 12.9%.

Turning to `CCCC(=O)Nc1nc(C(=O)OCC)cs1`, the “activity, negative = inhibition” value was -13.8%.

Take `O=C(O)c1cc2c(o1)CCC/C2=N\O`: the “activity, negative = inhibition” value was -14.2%.

In the case of `CCn1c(=O)cc(OCC(=O)Nc2cccnc2)c2ccccc21`, the AC50 is 7.08 µM (active).

For `O=C(Nc1cccc(F)c1)N1CCC2(CCNCC2)CC1`, the “activity, negative = inhibition” value is 7.63%.

Consider `CC(C)c1ccc2c(c1)C(c1ccc(N3CCOCC3)cc1)=NNC(c1cccs1)=N2`, for which the “activity, negative = inhibition” value is 9.44% [at 2.29 µM].

For the compound `Cc1cccc(CNc2cc(-c3ccc(C(=O)N(C)C)cc3)ncn2)c1`, the AC50 is 3.16 µM (active).

In the case of `CC(=O)Nc1ccc(S(=O)(=O)N2CCN(c3nc(NC4CCCC4)c4ccccc4n3)CC2)cc1`, the AC50 was 3.16 µM (active).

For the compound `COc1ccccc1C1(CC(=O)Nc2nccs2)CCOC(C(C)C)C1` (stereo unspecified), the AC50 was 6.31 µM (active).

Turning to `CN1CCN(c2ncc3nc(-c4ccccc4)c(=O)n(Cc4cccs4)c3n2)CC1`, the “activity, negative = inhibition” value was -4.51%.

Regarding `CC(C)(C)n1nc(-c2ccc(Cl)cc2)c2c(N)ncnc21`, the “activity, negative = inhibition” value is -12.7%.

Consider `CCc1cccc(C)c1NC(=O)CSc1nc2ccc(N3C(=O)c4ccccc4C3=O)cc2s1`, for which the AC50 is 4.47 µM (active).

Turning to `COC(=O)CSc1nnc(C)n1-c1cccc(OC)c1`, the “activity, negative = inhibition” value was -15%.

Regarding `COc1ccc(NC(=O)c2ccc(-n3cccn3)nc2)c(OC)c1`, the “activity, negative = inhibition” value was -25.9%.
